From PubChem
AmpC nodet inh: inhibitors of E. coli AmpC beta-lactamase without detergent; P00811; AmpC nitrocefin hydrolysis, absorbance 480 nm, no detergent; Potency, µM (titrated, usually from 28.7 µM), for inactives: at the top dose activity change, negative = inhibition; actives 1.8% (n = 71,000); further: % of control where 0% means no effect
Target sequence (P00811 whole entry, looked up): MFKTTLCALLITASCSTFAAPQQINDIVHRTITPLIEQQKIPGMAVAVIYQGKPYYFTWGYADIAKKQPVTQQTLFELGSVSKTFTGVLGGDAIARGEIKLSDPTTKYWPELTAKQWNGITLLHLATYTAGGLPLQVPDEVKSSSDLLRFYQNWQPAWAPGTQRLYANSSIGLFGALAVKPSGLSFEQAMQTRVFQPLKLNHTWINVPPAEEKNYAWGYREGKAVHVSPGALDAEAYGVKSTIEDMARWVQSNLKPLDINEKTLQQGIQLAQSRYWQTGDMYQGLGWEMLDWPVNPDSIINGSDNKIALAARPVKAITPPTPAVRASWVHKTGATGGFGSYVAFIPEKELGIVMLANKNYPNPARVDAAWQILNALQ
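AmpC, 20 mM phosphate pH 7.0; 15 min cpd preinc, RT; start with nitrocefin (800 uM stock); A480 kinetic read, 20 s intervals, 4 min. No-enzyme wells = negative control.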
AmpC det inh: blocks E. coli AmpC beta-lactamase in presence of detergent | Potency, µM (titrated, usually from 28.7 µM), without a hit: top-dose activity change, negative = inhibition | AID 584 | P00811 | actives 0.09% (n = 71,000) | purified AmpC, nitrocefin hydrolysis with detergent; active means well fitted curve in the direction sought with a large enough effect; inconclusive means small, poorly fitted or top-dose-only effect; further: on the % scale 0 is the no-effect control and ±100 the full control effect
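E. coli AmpC (5.3 nM) in 20 mM phosphate pH 7.0 with 0.01% Triton X-100, preincubated 15 min RT with compound; nitrocefin (2 uL of 800 uM stock) hydrolysis followed by 480 nm absorbance every 20 s over 4 min.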
Anthrax LT inh: inhibitors of anthrax lethal toxin internalization; Cells, anthrax lethal toxin internalization, FRET ratio (460/530); Potency, µM (highest dose often 40 µM), without a hit: top-dose activity change, negative = inhibition, actives largely listed as inhibitors; actives 0.67% (n = 70,000); further: on the % scale 0 is the no-effect control and ±100 the full control effect; nearly all actives have a fitted effect of over 50% in size
SmPrx2 inh: blocks S. mansoni peroxiredoxin 2 enzymatic activity. S. mansoni Prx2 activity coupled to TGR/GSH (TGR is thioredoxin glutathione reductase), NADPH fluorescence loss, qHTS. Potency, µM. actives 0.07% (n = 65,000). AID 448
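Activity is read as the drop in NADPH fluorescence (365/450 nm), recorded every 30 sec for 8 min after H2O2 addition. Prx2 is coupled to TGR-driven NADPH oxidation through glutathione, in phosphate buffer pH 7.4.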
* hit, by the source's call; ? = inconclusive; . = no result given; ! = repeats disagree; [ ] = remark or other dose. Sampled rows, rich in hits. Any-hit rate of the full collection: about 2.4%. Unless noted, the call rests on the fitted dose curve. Potency means the concentration at half of the fitted maximal effect.

SMILES	AmpC nodet inh	AmpC det inh	Anthrax LT inh	SmPrx2 inh
Cn1nc(C(=O)NCCN2CCOCC2)c2ccccc2c1=O	-6%	-1%	-14%	>57
O=C(O)COc1ccc(C(=O)Cc2ccc3c(c2)OCCCO3)c(O)c1	-11%	-1%	-7%	>57
O=C(Nc1cnn(Cc2ccc(F)cc2)c1)c1cc(-c2cccs2)on1	13µM*[single pt active]	-3%	0%	>57
CCOC(=O)N1CCC(NC(=O)c2ccc3c(c2)N(C)CCS3)CC1	48%	0%	?	>57
C=CCn1c2ccccc2c2nnc(SCN3C(=O)c4ccccc4C3=O)nc21	16%	3%	-16%	>57
O=C(c1ccncc1)N1CCC2(CC1)CN(Cc1cc(C(F)(F)F)cc(C(F)(F)F)c1)C2	-6%	23%	13µM*	>57
CCOC(=O)N1CCC(NC(=O)CCc2c(C)nc3c(c(C)nn3-c3ccccc3)c2C)CC1	4µM*[single pt active]	12%	-10%	>57
C#CCCCO/N=C1/[C@H]2O[C@@H]2[C@@H](O)[C@H]2[C@H]1CCn1c(=O)n([C@@H](CC)c3ccccc3)c(=O)n12	.	.	-18%[8 µM]	.
CCC(Oc1ccc2ccccc2c1)C(=O)O (stereo unspecified)	3%	-1%	-12%	>57
CC(=O)N(C[C@@H](C)C(=O)O)c1c(I)cc(I)c(N)c1I	-10%[12.8 µM]	0%[12.8 µM]	13%[3.58 µM]	>57
Cc1ccc2cccc(OC(=O)N(C)c3ccccc3)c2n1	33%	4%	16µM*	.
O=C(Nc1ccccc1)Nc1ccc(S(=O)(=O)N2CCCCC2)cc1	-23%	-2%	?	>57
Cn1c(C(=O)NCc2cccs2)cc2c(=O)n(C)c3ccccc3c21	4µM*[single pt active]	9%	-7%	>57
CN(C)C(=O)N1CCC(C(=O)NCc2ccccc2Cl)CC1	-14%	-3%	-7%	>57
CCN(CC)S(=O)(=O)c1ccc(C(=O)OCCN2C(=O)CCC2=O)cc1	4µM*[single pt active]	11%	3%	>57
COc1cc(Cc2cnc(N)nc2N)cc(OC)c1OC	6.3µM*!	-1%	?	>57
CCCN1CCc2cccc3c2[C@@H]1Cc1ccc(O)c(O)c1-3	-7%	-1%	-3%	>57
CC(C)[C@H]1C(=O)N2CCC[C@@H]2[C@]2(O)O[C@@](NC(=O)[C@H]3C=C4c5cccc6[nH]cc(c56)C[C@H]4N(C)C3)(C(C)C)C(=O)N12	105%	2%	?	>57
NC(=O)C/C=C\CC(N)=O	1%[5.75 µM]	-4%[5.75 µM]	-12%[8 µM]	>57
CNCCCC12CCC(c3ccccc31)c1ccccc12	50%	-1%	5µM*!	>57
CCOC(=O)N1CCN(CC(=O)Nc2cc3c(cc2C(C)=O)OCO3)CC1	7%	0%	9%	>57
Clc1ccc(-n2nnnc2Sc2ncnc3sccc23)cc1	-8%	-5%	6.3µM*	?
CCOc1ccc(Cn2nnc(C(=O)NCCc3ccccc3)c2N)cc1	4µM*[single pt active]	10%	-7%	>57
O=C(Nc1ccc2nc(C3CC3)n(Cc3ccc(F)cc3)c(=O)c2c1)c1ccco1	38%	3%	-18%	>57
NC(=O)c1ccsc1NC(=O)c1nc(-c2ccccc2)n(-c2ccccc2)n1	-24%	-1%	10µM*	?
SMILES	AmpC nodet inh	AmpC det inh	Anthrax LT inh	SmPrx2 inh
CN1[C@@H]2CC[C@H]1CC(O[C@@H](c1ccccc1)c1ccc(Cl)cc1)C2 (stereo partly specified)	99%	5%	10µM*	>57
CN(CCC#N)C(=O)Cn1nc(Cc2ccncc2)c2ccccc2c1=O	4µM*[single pt active]	11%	-4%	>57
O=S(O)O.O=S(O)O.[Co].[NH2-].[NH2-].[NH2-].[NH2-]	14%[5.75 µM]	-4%[5.75 µM]	-1%[8 µM]	>57
Cc1cc(=O)oc2c1ccc1oc(/C(=N/O)c3ccccc3)c(C)c12	-11%	1%	10µM*	.
CCOC(=O)CSc1nn(C)c(=S)s1	4µM*[single pt active]	13%	-11%	>57
COc1cc2c(cc1OC)[C@@]13CCN4CC5=CCO[C@H](CC(=O)O)[C@@H]([C@H]1N2)[C@H]5C[C@H]43	6%[5.75 µM]	-3%[5.75 µM]	?	>57
NC(=O)CN1CCN(C(=O)NC2CCCCC2)CC1	3.2µM*[single pt active]	16%	-2%	>57
CCC(C)C(=O)Nc1nc2c(s1)C(=O)CC(C)(C)C2 (stereo unspecified)	4µM*[single pt active]	11%	9%	>57
Cc1cccc(-c2nc3ccccc3c3nncn23)c1	16%	3%	-12%	.
CCN1C[C@@]2(COC)[C@H](O)C[C@H](OC)[C@@]34[C@@H]5C[C@@]6(O)[C@H](OC(=O)c7ccccc7)[C@H]5[C@@](OC(C)=O)([C@H]([C@@H](OC)[C@H]23)[C@H]14)[C@H](O)[C@@H]6OC	7%	-1%	?	>57
Cc1ccc2nc(NC(=O)CNS(=O)(=O)c3ccc(Br)s3)sc2c1	-23%	9%	?	>57
CN(CC(CC(=O)Nc1nncs1)c1ccccc1)S(=O)(=O)c1ccccc1 (stereo unspecified)	4µM*[single pt active]	9%	5%	>57
Cc1cc(-c2ccc(N=Nc3cc(S(=O)(=O)O)c4ccccc4c3N)c(C)c2)ccc1N=Nc1cc(S(=O)(=O)O)c2ccccc2c1N	5µM*	13µM*	?	.
CCCCC(c1nnnn1Cc1ccco1)N1CCN(c2nc3ccccc3s2)CC1 (stereo unspecified)	37%	-2%	10µM*	>57
CCc1ccc(N2CC34C=CC(O3)C(C(=O)OC(C)C)C4C2=O)cc1 (stereo unspecified)	3.2µM*[single pt active]	6%	17%	>57
Cc1ccc(S(=O)(=O)CCC(=O)c2ccc(O)cc2O)cc1	13µM*	7%	13µM*	.
COc1ccc(N(CC(=O)N2CCc3ccccc3C2)S(=O)(=O)c2c(C)[nH]c(=O)[nH]c2=O)cc1	4µM*[single pt active]	11%	14%	>57
Nc1nn(S(=O)(=O)c2cccc3nsnc23)cc1-c1ccc(Br)cc1	13µM*[single pt active]	-6%	?	>57
CCOc1ccc(C(=O)c2ccc(OCC)c(N)c2)cc1N	11%	5%	10µM*	.
c1ccc(C(NCCNC(c2ccccc2)c2ccccc2)c2ccccc2)cc1	.	.	10µM*	.
CCN(CC)CCCCn1c(-c2ccccc2)nc2c(N(CCOC)CCOC)nc(C)nc21	61%	14%	8%	.
CCn1c(=O)c2ccccc2n2c(SCC(=O)NCc3cccs3)nnc12	0%	14%	-6%	>57
O=C(O)CSc1ccc([N+](=O)[O-])cc1[N+](=O)[O-]	-8%[5.75 µM]	1%[5.75 µM]	?	>57
O=C(c1ccco1)N1CCC2(CCN(Cc3ccccc3)CC2)CC1	-17%	-3%	-5%	>57
CN(C)c1ccc(-c2ccc3ncnc(-n4ccnc4)c3c2)cc1	78%	11%	7.9µM*	>11
CC(=O)OCC1=C(C(=O)O)N2C(=O)[C@@H](N)[C@@H]2SC1	5µM*	?	7%[3.58 µM]	>57
CO[C@@H]1CC[C@@]2(C)[C@@H](CC[C@@]3(C)[C@H]2CC=C2[C@H]4CC(C)(C)[C@H](O)[C@@H](OC(C)=O)[C@]4(CO)[C@H](O)C[C@]23C)[C@@]1(C)CO (tested in a mixture with another compound)	100%[12.8 µM]	-3%[12.8 µM]	-7%[3.58 µM]	>57
